D2 ag-1: activates the human D2 dopamine receptor; P14416; HEK293 T-REx D2 cells, calcium flux agonist mode; activation, % at 2 µM; 340,000 tested, 0.53% active; AID 485358;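 active means activation over 3 SD above normal in the single-dose calcium agonist read, cut at about 30% in these data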; further: 0% is about no effect
Target sequence (P14416 whole entry, looked up): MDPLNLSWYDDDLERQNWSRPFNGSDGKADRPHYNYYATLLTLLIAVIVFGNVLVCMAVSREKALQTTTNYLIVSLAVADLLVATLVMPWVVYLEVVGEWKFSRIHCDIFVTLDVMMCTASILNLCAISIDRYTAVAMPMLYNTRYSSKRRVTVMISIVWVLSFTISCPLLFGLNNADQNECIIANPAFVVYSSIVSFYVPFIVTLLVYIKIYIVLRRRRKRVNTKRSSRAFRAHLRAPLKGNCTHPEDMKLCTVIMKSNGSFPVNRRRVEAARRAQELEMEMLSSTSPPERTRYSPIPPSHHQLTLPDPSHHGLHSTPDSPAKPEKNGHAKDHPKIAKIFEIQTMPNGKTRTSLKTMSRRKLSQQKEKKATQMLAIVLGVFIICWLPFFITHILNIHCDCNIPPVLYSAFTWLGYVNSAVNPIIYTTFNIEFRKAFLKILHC
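Agonism is scored from calcium flux in a force-coupled, inducible HEK293 cell line expressing D2, read kinetically for 180 s after compound addition against dopamine controls.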
D2 ag-2: human D2 receptor agonism in beta-arrestin assay. P14416. DiscoveRx PathHunter D2 beta-arrestin, luminescence, 90 min; 100% = 57 uM dopamine signal. activation, % (test concentration not listed). 360,000 tested, 0.084% active. AID 624465; in the data active means activation above about 40%
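DiscoveRx PathHunter D2 beta-arrestin cells (2,100/well) attached overnight, then compound-stimulated 90 min at 37 C in HBSS/10 mM HEPES/0.1% Tween-20 buffer; beta-galactosidase complementation read by luminescence after 1 h at ambient temperature. Dopamine 57 uM final (EC100) as control.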
D2 PAM-1: positive allosteric modulators of human D2 dopamine receptor; 360,000 tested, 0.23% active; DiscoveRx D2 beta-arrestin cells, luminescence, 90 min; 100% = 57 uM dopamine signal; potentiation, % (test concentration not listed); in the data active means potentiation above about 50%
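PathHunter D2 cells, attached overnight at 37 deg C, received compound in DMSO plus dopamine at EC20 (50 nM final) for 90 min at 37 deg C. Beta-arrestin recruitment was read as luminescence after 1 h with detection reagent at ambient temperature.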
D2 antag: antagonizes the human D2 dopamine receptor; P14416; HEK293 TREx D2 cells, calcium flux, dopamine EC80; inhibition, % at 10 µM; 340,000 tested, 2% active; AID 485344; in the data active means inhibition above about 30%; inactive means below that, where a call was filed; further: 0% is about no effect
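In this primary screen, negative modulation is detected by tracking calcium flux after an EC80 dopamine challenge in inducible HEK293 T-REx D2 cells preexposed to test compound for 180 s.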
D2 PAM-2: positive allosteric modulators of human D2 dopamine receptor | HEK293 T-REx D2, calcium flux, EC20 dopamine potentiation | potentiation, % at 10 µM | 340,000 tested, 0.34% active | AID 485347;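 active means potentiation over 3 SD above the plate norm, cut at about 30% in these data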; further: 0% is about no effect
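Primary screen. Calcium kinetics in induced HEK293 T-REx D2 cells: compound pre-addition 180 s, EC20 dopamine, 180 s more.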
* marks the source's active call; other numbers are inactive results; nt = not tested or not shown; ! = repeats disagree. Most compounds without a hit are left out; they make up all but 2.4% or so of the library.

SMILES	D2 ag-1	D2 ag-2	D2 PAM-1	D2 antag	D2 PAM-2
CC(=O)c1ccc(NC(=O)c2sc(-n3nc(C)c(Cc4ccccc4)c3C)nc2C)cc1	2	nt	nt	nt	-5
CCOC(=O)[C@H]1[C@H]2COc3ccc(Br)cc3[C@H]2N2C(=O)CN(Cc3ccc(Cl)cc3)C(=O)[C@@]12C	nt	-5	-3	nt	nt
CC1CCc2c(sc(NC(=O)CCC(=O)O)c2C(=O)NC2CC2)C1 (configuration not stated)	0	-6	-6	3	5
O=C(NCc1ccccc1)c1nc[nH]c1C(=O)N1CCc2ccccc2C1	nt	1	-13	nt	nt
CCCCN(CCCC)S(=O)(=O)c1ccc2oc(C(=O)NCc3ccccc3)c(C)c2c1	1	nt	nt	nt	-5
C=CCn1c(SCC(=O)Nc2nncs2)nnc1-c1ccco1	2	-2	-5	-1	0
O=C(NCC1CCCO1)c1ccc(Cl)c(NS(=O)(=O)c2ccc(F)cc2)c1 (configuration not stated)	nt	0	-4	nt	nt
CCN(c1ccccc1)S(=O)(=O)c1cc(C(=O)OC2CCOC2=O)ccc1C (configuration not stated)	1	-1	1	-48	31*
CCc1nc2nc(C)c(NS(=O)(=O)c3ccc(Br)s3)c(=O)n2[nH]1	-1	4	11	-30	31*
CSc1cccc(NC(=O)c2ccc3c(c2)CCCN3S(C)(=O)=O)c1	-1	nt	nt	nt	-6
CCOc1ccc(-c2nnc(SCC(=O)Oc3ccccc3)o2)cc1	0	nt	nt	nt	0
O=C(Nc1ccc(CN2CCOCC2)cc1)c1ccc(-c2cccc([N+](=O)[O-])c2)o1	-2	3	-11	6	-15
CC1CCc2nc(NC(=O)CN3CCN(Cc4ccc5c(c4)OCO5)CC3)sc2C1 (configuration not stated)	0	0	-31	72*	-36
Cc1cc(C)cc(NC(=O)C2CCN(c3cnccn3)CC2)c1	-1	-8	-5	33*	-38
Cc1cc(NC(=O)Nc2ccc(F)cc2)no1	0	-4	1	-3	40*
CCOC(=O)c1ccc2c(c1)N(Cc1cccc([N+](=O)[O-])c1)C(=O)c1ccccc1S2	0	nt	nt	nt	9
COc1ccc(CN2CCNC(=O)C2CC(=O)NC2CCCC2)c(OC)c1 (configuration not stated)	0	-1	-6	-27	107*
COc1ccc(NC(=O)/C(=C\c2ccc(OS(=O)(=O)c3ccc(C)cc3)cc2)NC(=O)c2ccccc2)cc1	0	-1	7	-16	40*
Cc1cccc(C(=O)Nc2cccc(C(=O)OCc3cc(=O)n4ccsc4n3)c2)c1	1	nt	nt	nt	0
CSc1ccc(CNC(=O)CCc2c(C)nn(-c3ccc(N4CCCC4)nn3)c2C)cc1	nt	nt	nt	nt	1
Cc1n[nH]c(C)c1N1C(=O)c2cccc3c(N4CCCCCC4)ccc(c23)C1=O	84*	1	-8	20	3
Cc1cccc(NC(=O)c2cn(-c3ccccc3)nc2-c2ccccc2)c1C	1	nt	nt	nt	-2
Cc1nc(-c2ccc(Cl)cc2)sc1C1(C)CC(c2cccc(Cl)c2)=NO1 (configuration not stated)	0	0	2	0	-9
C=CCn1c(SCC(=O)Nc2ccc(OC)cc2)nc2c([nH]c3ccccc32)c1=O	1	0	0	33*	11
O=C1NCN(c2ccccc2)C12CCN(CCCC(c1ccc(F)cc1)c1ccc(F)cc1)CC2	4	-7	-33	69*	-26
SMILES	D2 ag-1	D2 ag-2	D2 PAM-1	D2 antag	D2 PAM-2
COc1cccc(OC)c1OCCN1CCN(C(c2ccccc2)c2ccccc2)CC1	0	-1	-34	-17	-20
O=C(NC1CCN(Cc2ccccc2)CC1)c1cncc(Br)c1	0	-2	-29	85*	-37
CCOC(=O)c1c(Nc2ccc(OC)cc2)nnc(-c2ccccc2)c1-c1ccccc1	1	nt	nt	nt	-12
Cc1ccc(NC(=O)CCNCc2ccco2)cc1S(=O)(=O)N(C)C	-6	2	-21	34*	-10
COCC(=O)N(Cc1cc2ccc(C)c(C)c2n2nnnc12)C1CCCC1	0	1	-3	8	37*
CCOC(=O)C1CCN(Cc2ccccn2)CC1	27	nt	nt	-6	-15
Cc1ccccc1NC(=O)CSC1=C(C#N)C(c2ccsc2)CC(=O)N1 (configuration not stated)	1	-2	0	37*	-1
C/C(=N\NC(=S)Nc1cc(S(=O)(=O)N2CCOCC2)ccc1Cl)c1ccc(N2CCOCC2)cc1	1	5	-9	35*	11
C=CCn1c(SCc2cc(=O)n3ccsc3n2)nc2sc(C)c(C)c2c1=O	0	2	-10	-2	36*
Cc1cccc(NS(=O)(=O)c2ccc(C(=O)N3CCC3)cc2)c1C	0	-2	2	-6	-13
